# Laboratory results reported in PubChem BioAssay AID588342 (National Center for Advancing Translational Sciences (NCATS), 2011).
# Screen size: about 360,000 compounds; about 25,000 (6.9%) were called active. Roughly 9% stayed inconclusive and do not appear here. Calls come from the whole dose curve; as a rule, active = well fitted inhibition curve with a large enough effect; inconclusive = small, poorly fitted or top-dose-only effect; inactive = flat fitted curve, though single readings scatter. The sample as a whole holds a higher share of actives than the screen did.
# Molecular target: Luciferin 4-monooxygenase (Photinus pyralis) (UniProt P08659)
# Sequence (P08659 whole entry, looked up): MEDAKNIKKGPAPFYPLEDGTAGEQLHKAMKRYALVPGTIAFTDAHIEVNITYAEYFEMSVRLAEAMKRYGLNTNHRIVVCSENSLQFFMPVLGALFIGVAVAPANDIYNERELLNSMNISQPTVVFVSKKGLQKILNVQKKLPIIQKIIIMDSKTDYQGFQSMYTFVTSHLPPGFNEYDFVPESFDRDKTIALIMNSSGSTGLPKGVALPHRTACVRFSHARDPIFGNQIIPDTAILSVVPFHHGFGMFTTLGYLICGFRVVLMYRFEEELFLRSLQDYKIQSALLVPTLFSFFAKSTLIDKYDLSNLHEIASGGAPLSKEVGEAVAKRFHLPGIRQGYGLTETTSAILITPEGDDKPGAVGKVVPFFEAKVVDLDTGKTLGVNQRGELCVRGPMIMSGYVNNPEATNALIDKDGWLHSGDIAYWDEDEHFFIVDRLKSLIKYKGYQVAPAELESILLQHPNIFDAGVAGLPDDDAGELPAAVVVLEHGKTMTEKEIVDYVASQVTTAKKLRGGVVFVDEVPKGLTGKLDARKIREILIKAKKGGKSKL
# Assay: qHTS profiling assay for firefly luciferase inhibitor/activator using purifed enzyme and Km concentrations of substrates (counterscreen for miR-21 project); note: nearly all actives have a fitted effect of over 55% in size;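 for activity change, negative = inhibition: plate controls were vehicle for no effect and reference inhibitor for full effect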
# Settings: purified FLuc, luminescence inhibition; series mostly up to 57.5 µM; activity change, negative = inhibition: at the top concentration
# In short: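 Purified P. pyralis luciferase, 10 nM final, with Km-level 10 uM D-luciferin and 10 uM ATP in 50 mM Tris acetate pH 7.5, 10 mM Mg acetate, 0.01% Tween-20, 0.05% BSA; 6-point qHTS titration about 60 µM downward; luminescence read.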
# Potency is the fitted concentration of half-maximal effect.
Structure (SMILES),"activity change, negative = inhibition",Potency
Cc1ccc(C)c(NC(=O)NNC(=O)c2ccc3ccccc3c2O)c1,-22.4% (inactive),
CCc1ccc(NC(=O)CN2C(=O)CSC2=O)cc1,,10.7 µM (active)
O=C(CCn1ccc2cc(S(=O)(=O)N3CCCC3)ccc21)NCc1cccc(Cl)c1,-7.4% (inactive),
O=C(CSCc1cnn(-c2ccccc2)c1-n1cccc1)NCc1ccccc1Br,0.796% (inactive),
CSCCC(NS(=O)(=O)c1ccc2c(c1)oc(=O)n2C)C(=O)NC1CCCc2ccccc21 (stereo not given),5.78% (inactive),
CCOc1ccc(C(C(=O)NC2CCCC2)N(C(=O)c2snc(C(N)=O)c2N)C2CCCC2)cc1 (stereo not given),-1.43% (inactive),
Cc1csc(NC(=O)NC2(C(F)(F)F)Oc3ccccc3O2)n1,-17.9% (inactive),
COC(=O)CSc1nnc(NC(=O)CCc2ccccc2)s1,2.62% (inactive),
CC(=O)c1nn(-c2ccc(OC(F)(F)F)cc2)nc1Nc1ccccc1,,0.379 µM (active)
COc1ccc(C2=NN(C(=O)CSc3nnnn3C)C(c3ccco3)C2)cc1 (stereo not given),-0.222% (inactive),
COc1cccc(C(=O)NCC(=O)OCc2cc(=O)n3ccsc3n2)c1,-3.98% (inactive),
Cc1ccc(C(=O)N/C(=C/C=C/c2ccccc2)C(=O)NCc2ccco2)cc1,-6.44% (inactive),
Cn1nnc2c(N3CCN(c4ccccc4)CC3)ncnc21,-8.03% (inactive),
O=C(c1cc2c(s1)CCC2)N1CCN(c2ccccc2)CC1,-9.22% (inactive),
CC(=O)c1ccccc1NC(=O)C1CC(=O)N(c2ccc3c(c2)OCCO3)C1 (stereo not given),-0.95% (inactive),
Cc1ccc(Cl)cc1N1CCN(C(=O)C2CCC(CNS(=O)(=O)c3cccs3)CC2)CC1 (stereo not given),0.57% (inactive),
COc1ccc(C(=O)NNS(=O)(=O)c2ccc(C)cc2)cc1,5.49% (inactive),
CN(C)S(=O)(=O)c1cccc(NC(=O)COC(=O)C2(c3ccccc3F)CCCC2)c1,3.61% (inactive),
O=C(c1cccc(Br)c1)N1CCN(Cc2cc(=O)n3nc(-c4ccccc4)sc3n2)CC1,-2.55% (inactive),
O=C(NC(=S)NC1CCCCC1)c1ccc(Cl)cc1,-18.8% (inactive),
O=C(/C=C/c1ccco1)Nc1cccc(-c2nc3ccccc3[nH]2)c1,,7.57 µM (active)
Cc1cccc(-n2c(=O)c3c(c4cc(C)ccc4n3C)n(CC(=O)Nc3ccccc3Cl)c2=O)c1,-3.48% (inactive),
Cc1[nH]c2ccccc2c1C(=O)C(C)Sc1nnc(C2CC2)o1 (stereo not given),1.18% (inactive),
COc1ccc(NC(=O)NC(C)c2c(-n3cccc3)sc(C)c2C)cc1OC (stereo not given),2.57% (inactive),
O=C(N/N=C/c1sc(N2CCCCC2)nc1-c1cccs1)c1cccnc1,,21.3 µM (active)
Cc1sc2ncnc(N3CCC(C(=O)NNC(=O)c4ccc(F)cc4)CC3)c2c1C,0.937% (inactive),
COc1ccc(C2=NN(C(=O)c3cccnc3)C(c3ccccc3)C2)cc1 (stereo not given),-10.9% (inactive),

Structure (SMILES),"activity change, negative = inhibition",Potency
COc1cc(C(=O)NCC(c2ccco2)N2CCCC2)ccc1OCc1ccccc1 (stereo not given),2.12% (inactive),
COc1ccc(C2(C)NC(=O)N(CC(=O)c3ccc4c(c3)OCO4)C2=O)cc1 (stereo not given),5.52% (inactive),
O=C(CSc1nc2ccccc2[nH]1)c1cccs1,,6.75 µM (active)
O=C1/C(=C/c2ccc(F)cc2)SC(=S)N1NS(=O)(=O)c1ccccc1,-13.4% (inactive),
COc1ccc(NC(=O)CSc2nc3ccccc3[nH]2)cc1,-17.5% (inactive),
Cc1cccc(NC(=O)CSc2nc3c(c(=O)[nH]2)CCC3)c1C,1.5% (inactive),
CCOC(=O)CSc1nnc(-c2ccc([N+](=O)[O-])cc2)o1,,inactive
CC(=O)Nc1ccc(NC(=O)CSc2nnc3c4cc(Br)ccc4n(C)c3n2)cc1,0.306% (inactive),
FC(F)(F)c1ccnc(Oc2ccc(C3=NCCS3)cc2)c1,,3.38 µM (active)
O=C(NC(Cc1c[nH]c2ccccc12)C(=O)N/N=C/c1ccc(Br)cc1)c1cccs1 (stereo not given),3.94% (inactive),
CCCN(CCC)C(=O)C1CCCN(c2ncnc3c2nc2n3CCCCC2)C1 (stereo not given),1.38% (inactive),
CCOc1ccccc1NC(=O)CCn1cnnn1,2.57% (inactive),
CCCn1nnc2sc3c(c2c1=O)CCC(C)C3 (stereo not given),,15.1 µM (active)
CCN(CC)S(=O)(=O)c1ccc(-c2cn3ccc(C)cc3n2)cc1,,2.39 µM (active)
S=C(c1ccc(-c2ccccc2)o1)N1CCCCC1,,2.69 µM (active)
CCCc1nnc(NC(=O)c2cccs2)s1,,16.9 µM (active)
O=C(Nc1ccccc1N1CCCC1)c1ccc(F)c(S(=O)(=O)N2CCOCC2)c1,0.53% (inactive),
COc1ccc(-c2[nH]ncc2/C=N/NC(=O)c2cc(Br)ccc2O)c(OC)c1,-10.2% (inactive),
Cc1ccc(-c2nn(-c3ccccc3)cc2/C=N/NC(=O)c2ccc3c(c2)OCO3)cc1,,4.26 µM (active)
CC(O)c1ccc(OCCN(C)c2ccccn2)cc1 (stereo not given),,15.1 µM (active)
O=C(NCCc1ccc(F)cc1)c1ccc2nccnc2c1,,8.49 µM (active)
Cc1ccc(C(=O)COc2cccc(NC(=O)c3ccco3)c2)cc1,,23.9 µM (active)
Cc1nn(CC(=O)O)c(=O)c2cc3cc(F)ccc3n12,2.27% (inactive),
S=c1[nH]nc(/C=C/c2ccccc2)o1,,26.9 µM (active)
COc1ccc(NC(=O)ON=C2c3ccccc3-c3ccccc32)cc1,,21.3 µM (active)
Cc1cccc(NS(=O)(=O)c2ccc(C)c(C(=O)NCC(c3ccccc3)N(C)C)c2)c1 (stereo not given),-0.184% (inactive),
CC(NC(=O)COC(=O)c1ccc2c(c1)OCO2)c1ccccc1 (stereo not given),-5.33% (inactive),

Structure (SMILES),"activity change, negative = inhibition",Potency
O=C(c1ccc2c(c1)N(Cc1ccc(Cl)cc1)C(=O)c1ccccc1S2(=O)=O)N1CCCCC1,7.03% (inactive),
Cc1ccc(-n2c(SCC(=O)c3ccccc3)nc3c([nH]c4ccccc43)c2=O)cc1,-1.63% (inactive),
COc1ccc(-n2nc(C(=O)Nc3cc(OC)c(OC)c(OC)c3)c3ccccc3c2=O)c(OC)c1,-2.72% (inactive),
CCOc1ccc(OCC(=O)Nc2c3c(nn2C(C)(C)C)CS(=O)(=O)C3)cc1,-17.5% (inactive),
Cn1c(CNC(=O)C(C)(C)C)nc2ccccc21,-0.0419% (inactive),
Cc1ccc(S(=O)(=O)N(CC(=O)Nc2ccc(Cl)cc2Cl)c2ccccc2C)cc1,-2.42% (inactive),
O=C(Cn1nc(C(F)(F)F)c2c1CCCC2)Nc1ccc(Cl)cc1,-4.17% (inactive),
CC1CC(C)CN(C(=O)COC(=O)c2ccc3ncsc3c2)C1 (stereo not given),-5.66% (inactive),
COc1ccc(NC(=O)Nc2ccc3nsnc3c2)cc1,,6.75 µM (active)
Cc1nn(CC(=O)Nc2ccc(F)cc2)c(=O)c2ccccc12,-0.402% (inactive),
Cc1cc(Cl)ccc1OCC(=O)N(Cc1ccc(N(C)C)cc1)C1CCS(=O)(=O)C1 (stereo not given),-12.5% (inactive),
Cc1c(Cl)cccc1NC(=O)C(=O)NCCc1csc2nc(-c3ccccc3F)nn12,-6.1% (inactive),
COC(=O)C(C)Oc1ccc2c(c1)O/C(=C\c1cccc(Br)c1)C2=O (stereo not given),-19.3% (inactive),
CCOc1ccccc1/C=N/NC(=O)CNC(=O)COc1ccccc1,-20% (inactive),
CN(CCO)c1ccc(/C=N/Nc2nncc3ccccc23)cc1,,0.0757 µM (active)
CCc1cc(C(=O)c2ccc(OC)cc2)c(NC(=O)CN2CCN(C)CC2)s1,2.35% (inactive),
Cc1cccc(NC(=O)C2CCN(S(=O)(=O)c3c(C)noc3/C=C/c3ccco3)CC2)c1,-0.915% (inactive),
COc1ccc(C)cc1S(=O)(=O)Nc1cc2c3c(c1)CCC(=O)N3CCC2,0.954% (inactive),
CCOC(=O)c1c(C)[nH]c(C)c1S(=O)(=O)N1CCCC(C(=O)NCc2ccccc2Cl)C1 (stereo not given),-8.43% (inactive),
COc1ccc(NC(=O)CSc2nc(N)c(-c3ccccc3)c(=O)[nH]2)cc1,8.54% (inactive),
CC1(C(=O)N/N=C/c2cc3c(cc2Br)OCO3)CC1(Br)Br (stereo not given),-1.53% (inactive),
S=C(NCc1ccc2c(c1)OCO2)NCc1ccco1,-12.6% (inactive),
CCOCCCn1c(SCC(=O)Nc2ccc(CC)cc2)nc2ccccc2c1=O,-1.15% (inactive),
Cc1c(Cl)cccc1NC(=O)CCC(=O)N/N=C/c1ccco1,-0.65% (inactive),
CCN(CC)CCNC(=O)c1ccc(NC(=O)c2cc(-c3ccncc3)nc3ccccc23)cc1,-1.21% (inactive),
CC(=O)OCCN(CCCn1c(-c2ccncc2)nc2ccccc21)c1nc(-c2ccc(C)cc2)cs1,1.22% (inactive),
CC(=O)Nc1ccc(OC(=O)COc2ccc(Br)cc2)cc1,-1.37% (inactive),

Structure (SMILES),"activity change, negative = inhibition",Potency
Cc1nn(-c2ccccc2)c(CC(C)(C)C(=O)O)c1C(=O)O,-1.1% (inactive),
CCOc1ccccc1CNC(=O)c1cnc2c(-c3ccc(OCC)c(OCC)c3)c(C)nn2c1C,-1.62% (inactive),
CSc1nc(Nc2ccc(F)cc2)cc(-c2ccccc2)n1,-13% (inactive),
CCc1ccc(-n2nc(C)c3c(C)cc(=O)n(CC(=O)Nc4ccc(F)cc4C)c32)cc1,1.92% (inactive),
Cc1nn(Cc2ccc(F)cc2)c(C)c1NC(=O)c1cc(CC(C)C)on1,-4.75% (inactive),
COc1ccc(/C=C2\SC(=S)N(CC(=O)NNC(=O)c3ccncc3)C2=O)cc1,,5.36 µM (active)
O=C(COc1ccc2oc3c(c2c1)CCCC3)Nc1ccccn1,,1.07 µM (active)
O=C(COc1ccc(/C=N/NC(=O)c2ccc(O)cc2)cc1)Nc1ccc([N+](=O)[O-])cc1,-11.2% (inactive),
O=C(O)c1c(CNCc2cccc(F)c2)c2ccccc2n1Cc1ccccc1,-11.7% (inactive),
CCOC(=O)c1cc(-c2ccccc2)n(-c2cccc(C(=O)Nc3cc(OC)cc(OC)c3)c2)c1C,-7.06% (inactive),
O=C1Cc2cc(S(=O)(=O)Nc3cccc(F)c3)ccc2N1,4.22% (inactive),
CC(=O)N1CCCc2cc(S(=O)(=O)N3CCC(C(=O)NC4CCCCC4)CC3)ccc21,-3.81% (inactive),
CCOc1ccc(OCC)c(NC(=O)CN(c2ccc(C)cc2)S(=O)(=O)c2c(C)n[nH]c2C)c1,-2.42% (inactive),
Cc1cccc(C2c3[nH]c4ccccc4c3CCN2C(=O)c2cc(-c3cccn3C)n[nH]2)n1 (stereo not given),2.66% (inactive),
COc1ccc(-c2noc(-c3ccc(C)cc3)n2)cc1,,1.51 µM (active)
Cc1nnc(SCC(=O)N2CCN(c3ccccc3)CC2)n1-c1ccccc1,1.26% (inactive),
C=CCn1c(SCC(=O)NC(=O)Cc2ccccc2)nc2ccccc2c1=O,2.08% (inactive),
CCCCOc1ccc(NC(=O)c2cc3c(n(-c4ccc(Cl)cc4)c2=O)CCCC3=O)cc1,-1.22% (inactive),
COc1cccc(NC(=O)c2csnn2)c1,-19.5% (inactive),
Cc1onc(C(=O)NN)c1-c1csc(COc2ccccc2)n1,-4.18% (inactive),
O=[N+]([O-])c1ccc(NCCCO)c(C(F)(F)F)c1,2.46% (inactive),
Cc1ccc(Cl)cc1N1CCN(C(=O)CN2C(=O)COc3ccc(S(=O)(=O)N4CCOCC4)cc32)CC1,-0.641% (inactive),
CCN(CC)S(=O)(=O)c1ccc2c(c1)N(CC(=O)NCc1ccccc1)C(=O)CS2,-0.306% (inactive),
CCCc1cc(=O)n2[nH]c(C)c(-c3ccc(Cl)cc3)c2n1,-2.04% (inactive),
